The supplement of paper PMC8866396
± gives the standard deviation of the averaged measurements.

What follows are molecules tested on IL-6-GFP PC-9 (assay: cell viability (CCK-8 OD) relative to DMSO control (fraction of control); higher = more viable cells). Conditions: compound concentration: 10 uM; treatment time: 48 h.
Procedure, shortened: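 Each well's viability is its CCK-8 optical density divided by that of the vehicle control well. The cells, PC-9 and PC-9GR lung cancer lines overexpressing IL-6-GFP from a lentiviral construct, were seeded at 3000 cells/well in 96-well plates and exposed for 48 h to each compound of a purchased 510-compound library at a final 10 μM, in two independent replicates.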

Row | Structure (SMILES) | cell viability
1 | Cc1ccc(=O)n(-c2ccccc2)c1 [Pirfenidone] | 1.07 ± 0.31
2 | COc1ccc2cc(CCC(C)=O)ccc2c1 [Nabumetone] | 1.11 ± 0.13
3 | CCc1cccc2c3c([nH]c12)C(CC)(CC(=O)O)OCC3 (stereo unspecified) [Etodolac] | 0.989 ± 0.076
4 | C=C(NC(=O)C(=C)NC(=O)c1csc(C2=NC3c4csc(n4)C4NC(=O)c5csc(n5)C(C(C)(O)C(C)O)NC(=O)C5CSC(=N5)/C(=C/C)NC(=O)C(C(C)O)NC(=O)c5csc(n5)C3(CC2)NC(=O)C(C)NC(=O)C(=C)NC(=O)C(C)NC(=O)C(C(C)CC)NC2C=Cc3c(C(C)O)cc(nc3C2O)C(=O)OC4C)n1)C(N)=O (stereo unspecified) [Thiostrepton] | 0.412 ± 0.15
5 | Cl.Cl.O=C(O)COCCN1CCN(C(c2ccccc2)c2ccc(Cl)cc2)CC1 (stereo unspecified) [Cetirizine DiHCl] | 1.02 ± 0.033
6 | CN1C(C(=O)Nc2ccccn2)=C(O)c2ccccc2S1(=O)=O [Piroxicam] | 1.09 ± 0.12
7 | COc1c2occc2cc2ccc(=O)oc12 [Methoxsalen] | 0.839 ± 0.23
8 | CC1Oc2cc(cnc2N)-c2c(nn(C)c2C#N)CN(C)C(=O)c2ccc(F)cc21 (stereo unspecified) | 0.945 ± 0.12
9 | COC1CC2CCC(C)C(O)(O2)C(=O)C(=O)N2CCCCC2C(=O)OC(C(C)CC2CCC(OCCO)C(OC)C2)CC(=O)C(C)/C=C(\C)C(O)C(OC)C(=O)C(C)CC(C)/C=C/C=C/C=C/1C (stereo unspecified) [Everolimus (RAD001)] | 0.66 ± 0.29
10 | COc1ccc2c(c1)nc(S(=O)Cc1ncc(C)c(OC)c1C)[n]2[Na] (stereo unspecified) [Esomeprazole sodium] | 0.939 ± 0.16
11 | COc1cc(C2Oc3cc(C4Oc5cc(O)cc(O)c5C(=O)C4O)ccc3OC2CO)ccc1O (stereo unspecified) [Silibinin] | 1.15 ± 0.099
12 | FC(F)(F)c1ccc(CNc2ccc(Cc3c[nH]c4ncc(Cl)cc34)cn2)cn1 [Pexidartinib (PLX3397)] | 0.898 ± 0.048
13 | N#Cc1ccc(C2CCCc3cncn32)cc1 (stereo unspecified) [Fadrozole] | 1.18 ± 0.074
14 | CCC1=CC2CN(C1)Cc1c([nH]c3ccccc13)C(C(=O)OC)(c1cc3c(cc1OC)N(C)C1C(O)(C(=O)OC)C(OC(C)=O)C4(CC)C=CCN5CCC31C54)C2.O=C(O)C(O)C(O)C(=O)O.O=C(O)C(O)C(O)C(=O)O (stereo unspecified) [Vinorelbine Tartrate] | 0.566 ± 0.081
15 | COc1cc2ncnc(Nc3ccc(F)c(Cl)c3)c2cc1OCCCN1CCOCC1 [Gefitinib (ZD1839)] | 0.664 ± 0.061
16 | CN(C)CCCOc1nn(Cc2ccccc2)c2ccccc12.Cl [Benzydamine HCl] | 0.549 ± 0.52

Row | Structure (SMILES) | cell viability
17 | CC(Oc1cc(-c2cnn(C3CCNCC3)c2)cnc1N)c1c(Cl)ccc(F)c1Cl (stereo unspecified) | 0.529 ± 0.15
18 | CCCCCOC(=O)Nc1nc(=O)n(C2OC(C)C(O)C2O)cc1F (stereo unspecified) [Capecitabine] | 0.459 ± 0.015
19 | CC(=O)N1CC(O)CC1C(=O)O (stereo unspecified) [Oxaceprol] | 1.05 ± 0.098
20 | CCc1cc2c(cc1N1CCC(N3CCOCC3)CC1)C(C)(C)c1[nH]c3cc(C#N)ccc3c1C2=O | 0.584 ± 0.18
21 | S=P(N1CC1)(N1CC1)N1CC1 [Thiotepa] | 0.977 ± 0.074
22 | COc1ccc2c(c1)c(CC(=O)OCC(=O)O)c(C)n2C(=O)c1ccc(Cl)cc1 [Acemetacin] | 0.954 ± 0.2
23 | CCC(C)(Oc1ccc(C2(c3ccc(OC(C)(CC)C(=O)O)cc3)CCCCC2)cc1)C(=O)O (stereo unspecified) [Clinofibrate] | 1.23 ± 0.42
24 | CC(C)C(=O)Nc1ccc([N+](=O)[O-])c(C(F)(F)F)c1 [Flutamide] | 1.2 ± 0.53
25 | Cc1cc(S(=O)(=O)[O-])c2c(C)ccc(C(C)C)cc1-2.[Na+] [Sodium gualenate] | 0.583 ± 0.022
26 | Nc1ccn(C2OC(CO)C(O)C2O)c(=O)n1 (stereo unspecified) [Cytarabine] | 0.7893 ± 0.0033
27 | O=C(c1cc(Cc2n[nH]c(=O)c3ccccc23)ccc1F)N1CCN(C(=O)C2CC2)CC1 | 1.16 ± 0.37
28 | CCC(C(=O)O)c1ccc(N2Cc3ccccc3C2=O)cc1 (stereo unspecified) [Indobufen] | 1.11 ± 0.049
29 | CC(C(=O)O)c1ccc2c(c1)CC(=O)c1ccccc1S2 (stereo unspecified) [Zaltoprofen] | 0.542 ± 0.067
30 | OCc1ccccc1OC1OC(CO)C(O)C(O)C1O (stereo unspecified) [Salicin] | 1.2 ± 0.097
31 | Oc1ccc(/C=C/c2cc(O)cc(O)c2)cc1 [Resveratrol] | 1.37 ± 0.064
